JMJD2A Tudor: JMJD2A Tudor domain (human) inhibition | hit rate 4.4% among 390,000 | Potency, µM (top dose mostly 114 µM), inactives show at the top dose activity change, negative = inhibition, actives largely listed as inhibitors | O75164 | AlphaScreen JMJD2A-Tudor / H3K4me3 peptide binding | AID 504339; also: potency is read from the fitted curve at half-maximal effect; % is scaled to controls: 0 for no effect and ±100 for the full control effect; nearly all actives have a fitted effect of over 50% in size
Six1-Eya2 inh: Six1/Eya2 interaction inhibition. AlphaScreen GST-Six1/His-Eya2 binding, biochemical; stronger effect = lower value. activity change, % (no concentration beside the values). Q15475+O00167. hit rate 0.56% among 360,000; in the data active = activity change below about -65%; inconclusive = mostly about -30% to -63%; also: % is scaled to controls: 0 for no effect and ±100 for the full control effect
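GST-Six1 + His-Eya2 (5X stock: 250/500 nM); Tris pH 8.0, 300 mM NaCl, 0.05% BSA, 0.02% Tween 20; GSH donor/Ni acceptor beads; 1 h 37 °C dark; AlphaScreen readout.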
BAZ2B block: blocks human BAZ2B | hit rate 4.4% among 360,000 | Q9UIF8 | Potency, µM (doses to about 114 µM), inactives show at the top dose activity change, negative = inhibition, hits mostly inhibitors | AID 504333 | AlphaScreen BAZ2B-H3K14Ac peptide displacement; also: potency is read from the fitted curve at half-maximal effect; % is scaled to controls: 0 for no effect and ±100 for the full control effect; nearly all actives have a fitted effect of over 60% in size
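BAZ2B 50 nM plus b-H3(5-23)K14Ac 50 nM, PBS pH 7.4/0.01% Tween-20, 30 min RT; compound added (max 110 uM), 30 min RT; streptavidin donor/Ni-chelate acceptor beads 10 ug/mL final, 20 min dark; AlphaScreen read.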
G9a inh: inhibitors of human histone lysine methyltransferase G9a; Q96KQ7; G9a H3K9 monomethylation, AlphaScreen, 2 h; Potency, µM (doses to about 102 µM), without a hit: top-dose activity, negative = inhibition, most hits filed as inhibitors; hit rate 8.8% among 350,000; AID 504332; also: potency is read from the fitted curve at half-maximal effect; % is scaled to controls: 0 for no effect and ±100 for the full control effect; nearly all actives have a fitted effect of over 75% in size
Target sequence (Q96KQ7 913-1193 limits assumed): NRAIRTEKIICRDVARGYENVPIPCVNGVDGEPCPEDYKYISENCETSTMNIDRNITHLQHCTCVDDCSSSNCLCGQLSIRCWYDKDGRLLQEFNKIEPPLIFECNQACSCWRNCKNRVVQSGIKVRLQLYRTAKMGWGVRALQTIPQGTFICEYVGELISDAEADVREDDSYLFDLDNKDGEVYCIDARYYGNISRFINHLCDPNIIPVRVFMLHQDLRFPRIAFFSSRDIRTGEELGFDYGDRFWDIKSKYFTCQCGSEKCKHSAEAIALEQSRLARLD
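Chemiluminescent proximity detection of H3K9 monomethylation, read after 10 min bead incubation in the dark. Reaction: 20 nM G9a, 500 nM biotin-H3K9 peptide, 20 uM SAM cofactor, 2 h, room temperature, following 15 min enzyme-compound preincubation.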
CtBP-E1A inh: inhibitors of CtBP/E1A interaction; AlphaScreen GST-E1A/His-CtBP binding, 1536-well; stronger effect = lower value; activity change, % (no concentration beside the values); hit rate 0.49% among 340,000; in the data active = activity change below about -65%; inconclusive = mostly about -30% to -63%; also: % is scaled to controls: 0 for no effect and ±100 for the full control effect
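GST-E1A and His-tagged CtBP (125 nM each as 5X stock) were preincubated with pin-transferred compound for 2 h at 37 °C in the dark, then glutathione donor and nickel acceptor beads were added for 1 h before AlphaScreen reading.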
HP1b binding inh: HP1-beta chromodomain-methylated histone interaction inhibition; P83916; Potency, µM (titrated, usually from 114 µM), without a hit: top-dose activity change, negative = inhibition, usual class: inhibitors; AlphaScreen HP1-beta / biotin-H3K9me3 peptide binding; hit rate 0.56% among 390,000; AID 540317; also: potency is read from the fitted curve at half-maximal effect; nearly all actives have a fitted effect of over 70% in size
Target sequence (P83916 whole entry, looked up): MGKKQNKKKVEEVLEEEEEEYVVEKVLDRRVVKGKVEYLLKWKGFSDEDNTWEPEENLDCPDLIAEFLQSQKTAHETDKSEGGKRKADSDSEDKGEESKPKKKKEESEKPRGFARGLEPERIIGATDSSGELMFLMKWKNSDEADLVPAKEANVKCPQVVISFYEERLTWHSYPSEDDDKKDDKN
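AlphaScreen: HP1-beta (50 nM) preformed 30 min with biotin-H3(1-18)K9me3 peptide (50 nM) in PBS pH 7.4, 0.01% Tween-20. Compound added for 30 min at RT, then streptavidin donor/nickel chelate acceptor beads (10 ug/mL) for 30 min.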
* hit, by the source's call; ? = inconclusive; nt = no result given; ! = not confirmed by another sample; [ ] = another dose, or the depositor's remark. Shown are actives, neighbours in structure and some others; about 10% of the full set was active somewhere. Unless noted, calls follow the shape of the dose curve; as a rule, active = well fitted inhibition curve with a large enough effect; inconclusive = small, poorly fitted or top-dose-only effect; inactive = no such curve, though single readings can be large or run the other way.

SMILES	JMJD2A Tudor	Six1-Eya2 inh	BAZ2B block	G9a inh	CtBP-E1A inh	HP1b binding inh
O=C1CS/C(=N\NC(=O)c2ccccc2)N1	?	-7	-36%	2.5µM*	-9	31%
CCc1nn(CC(=O)NCc2ccccc2)c(=O)c2cccn12	?	nt	?	?	nt	9%
O=C(NC(NC(=S)Nc1ccccc1Cl)C(Cl)(Cl)Cl)c1cccc(Cl)c1 (stereo not drawn)	-26%	0	-29%	-22%	-18	-24%
COc1ccc(C)cc1NC(=O)CN(c1cc(C(F)(F)F)ccc1Cl)S(C)(=O)=O	-21%	nt	-1%	-33%[59 µM]	nt	15%
Cc1cc(C)nc(SCCC(=O)N(C)C)n1	?	2	-1%	8.9µM*	-7	39%
N#C/C(=C/c1ccc(N2CCOCC2)o1)c1nc2ccccc2[nH]1	?	?	?	8.9µM*	-14	-19%
Fc1ccc(CN2CCN(c3ncnc4scc(-c5ccccc5)c34)CC2)cc1	?	-29	-10%	41%[2.33 µM]	-6	22%
COc1ccc(-c2c(=O)n(OC)c3ccccc3[n+]2[O-])cc1OC	-22%	-28	-9%	32µM*	-7	-10%
CC(C)Cn1c(N)c(C(=O)COC(=O)c2cc(-c3ccccc3)nc3ccccc23)c(=O)n(C)c1=O	-7%	0	-9%	?	nt	31%
CSc1ccccc1C(=O)Nc1cc(C)ccc1C	-11%	0	-2%	40µM*	nt	22%
Cc1ccccc1NC(=O)CSc1nc2ccc(NC(=O)CCc3ccccc3)cc2s1	-13%	nt	-12%	-3%[59 µM]	nt	11%
CCN1CCN(C(c2ccc(SC)cc2)c2c(O)cc(C)n(Cc3ccco3)c2=O)CC1 (stereo not drawn)	79µM*	nt	-13%	?	nt	-13%[57 µM]
CCN(C(=O)COC(=O)/C=C/c1ccc(C)o1)c1c(N)n(Cc2ccccc2)c(=O)[nH]c1=O	79µM*	-3	0%	11µM*	6	?
COCCn1c(SCC(=O)Nc2ccccc2C(F)(F)F)nc2ccccc2c1=O	-10%	-5	6%	nt	0	38%
Cc1ccccc1NC(=S)NC1CCCC1	-8%	1	8%	-7%	-5	11%
O=[N+]([O-])c1ccc(Sc2cccc3cccnc23)c([N+](=O)[O-])c1	-7%	-94*	-3%	?	-98*	32%
COC(=O)c1ccc(C2C=C(c3ccc(Cl)cc3)Nc3nc4ccccc4n32)cc1 (stereo not drawn)	-29%	nt	1%	?	nt	34%
COc1ccc(OC)c(CCNC(=O)c2ccc3[nH]c(C)c(C)c3c2)c1	-24%	nt	?	-15%[59 µM]	nt	-15%
Cc1ccc(NC(=O)c2cc(-c3ccco3)nc3ccccc23)cc1S(=O)(=O)N1CCOCC1	-33%	-20	?	?	-1	-19%
COc1ccc(-c2sc3cc(OC)c(OC)cc3c2C#CC2(O)CCCCC2)cc1	-26%	-2	79µM*	-33%[0.501 µM]	-1	20%
CCc1cc(/C(Cc2csc(C)n2)=N/O)c(O)cc1O	-13%	-12	-34%	15%[2.33 µM]	-7	29%
C=CCSc1nc2sc(C)c(C)c2c(=O)n1CC=C	58%	12	97%	5.6µM*	12	187%
CN(C)c1ccc(-c2nc3cnccn3c2Nc2cccc(C(F)(F)F)c2)cc1	-29%	nt	?	-41%[59 µM]	nt	22%
CCC(CC)c1nnc(NC(=O)c2ccc3c(c2)OCO3)s1	-18%	11	-11%	22µM*	0	?
O=C1CC(N2CCN(C3CC(=O)N(CCc4ccccc4)C3=O)CC2)C(=O)N1CCc1ccccc1 (stereo not drawn)	-18%	-4	-2%	-21%	8	25%
COc1cc(/C=C/[N+](=O)[O-])ccc1OC(=O)/C=C/c1ccc(F)cc1	-19%	?	8%	nt	-90*	6%
COc1ccc(C(=O)CSc2nc3cc(C(=O)NC4CCCC4)ccc3c(=O)n2CC2CCCO2)cc1 (stereo not drawn)	-4%	nt	2%	4%[59 µM]	nt	28%
COC(=O)C(C)(N)Cc1ccc(O)cc1 (stereo not drawn)	-19%	2	10%	25µM*!	0	21%
CC1=NN(C(=O)CSCc2ccccc2)C(O)(c2ccc(Cl)cc2)C1 (stereo not drawn)	-9%	-4	-3%	16%	nt	34%

Source: PubChem (National Center for Advancing Translational Sciences (NCATS))
